Shown is part of a subset that was picked to be rich in hits.
ALOX12 inh: ALOX12 (human) lipoxygenase inhibition | AID 1671190 | Potency, µM (titrated, usually from 108 µM), most hits filed as inhibitors | P18054 | 580,000 tested, 1.1% active | purified 12hLO, xylenol orange hydroperoxide absorbance
Target sequence (P18054 whole entry, looked up): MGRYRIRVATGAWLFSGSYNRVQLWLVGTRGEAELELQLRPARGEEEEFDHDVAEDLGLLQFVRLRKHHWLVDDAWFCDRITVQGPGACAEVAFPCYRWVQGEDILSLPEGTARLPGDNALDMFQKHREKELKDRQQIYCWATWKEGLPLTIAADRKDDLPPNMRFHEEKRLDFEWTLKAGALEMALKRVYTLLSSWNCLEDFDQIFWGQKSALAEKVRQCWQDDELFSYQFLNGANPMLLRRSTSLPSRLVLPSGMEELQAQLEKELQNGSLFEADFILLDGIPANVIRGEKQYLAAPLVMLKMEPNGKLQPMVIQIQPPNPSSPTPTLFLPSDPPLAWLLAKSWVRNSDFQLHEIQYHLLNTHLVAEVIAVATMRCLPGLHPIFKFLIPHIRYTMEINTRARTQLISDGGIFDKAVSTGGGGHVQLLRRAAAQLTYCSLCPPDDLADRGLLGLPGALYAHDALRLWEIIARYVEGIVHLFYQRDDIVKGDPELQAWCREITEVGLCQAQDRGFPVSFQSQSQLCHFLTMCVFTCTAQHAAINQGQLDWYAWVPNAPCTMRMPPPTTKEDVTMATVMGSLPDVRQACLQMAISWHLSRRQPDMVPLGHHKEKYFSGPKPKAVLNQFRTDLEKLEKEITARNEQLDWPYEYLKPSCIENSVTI
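Purified human 12hLO (150 nM final) in 25 mM Hepes, 0.01% Triton X-100, pH 7.0 was preincubated 15 min at room temperature with compound. Then 40 uM arachidonic acid was added, 30 min. Hydroperoxide was read by Fe-XO absorbance ratio 573/405 nm.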
IL1B secr inh: inhibitors of inflammasome signaling (IL-1 beta secretion); THP-1 LPS/ATP IL-1B secretion, AlphaLISA, 16 h; stronger effect = lower value; activity change, % at 57.5 µM; 360,000 tested, 4.7% active; in the data active = activity change below about -50%; inconclusive = mostly about -30% to -49%
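Secreted IL-1B measured by AlphaLISA bead assay after 16 h compound exposure of THP-1 cells; compounds (final up to 57.5 uM) added 1 h before LPS (250 ng/mL) and ATP (1.25 mM) stimulation; lower signal means less secretion.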
TDP1 cell CPT: growth inhibition of DT40 Tdp1-/-;hTDP1 cells with camptothecin (screen for TDP1 inhibitors); chicken DT40 Tdp1-/-;hTDP1 cells + 20 nM CPT, ATP luminescence, 48 h; 420,000 tested, 12% active; Potency, µM (series often up to 46.2 µM), usual class: inhibitors; AID 686979; note: nearly all actives have a fitted effect of over 55% in size
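Chicken DT40 Tdp1-/- cells complemented with human TDP1, 400 cells/well, exposed to compounds plus 20 nM camptothecin for at least 48 h at 37 C; viability read as ATP content by CellTiter-Glo luminescence.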
HT1080-NT tox: kills 2HG-producing HT-1080-NT fibrosarcoma cells; HT-1080-NT fibrosarcoma viability, CellTiter-Glo ATP luminescence, 48 h; Potency, µM (series often up to 46.1 µM), hits mostly cytotoxic; 360,000 tested, 1.6% active;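 note: NT is the 2HG producing partner of a matched IDH1 knockdown line; nearly all actives have a fitted effect of over 55% in size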
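750 cells/well, RPMI + 5% FBS; 2 h settle, compound pin-transfer, 48 h at 37 degrees C. CellTiter-Glo 10 min RT, luminescence. Normalized to DMSO and media-only wells.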
DT40 TDP1 no CPT: qHTS for Inhibitors of human tyrosyl-DNA phosphodiesterase 1 (TDP1): qHTS in cells in absence of CPT. AID 686978, 2013. Potency, µM (doses to about 46.2 µM), actives largely listed as inhibitors. DT40 Tdp1-/- hTDP1 cells, no CPT, ATP luminescence, 48 h. 420,000 tested, 15% active; note: nearly all actives have a fitted effect of over 55% in size
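Cells were dispensed at 400 per well, compounds added by pin tool, plates incubated ≥48 hr at 37 °C, then CellTiter-Glo added for 30 min at room temperature before luminescence reading. Line: DT40 Tdp1-/- complemented with hTDP1; camptothecin omitted.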
HT1080 IDH1KD tx: HT-1080 IDH1 knockdown cell toxicity (counter line). HT-1080 IDH1 knockdown viability, ATP luminescence, 48 h. Potency, µM (series often up to 46.1 µM), usual class: cytotoxic. 360,000 tested, 2% active. AID 686971
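Assay cells: HT-1080 with IDH1 knockdown, 750 per well, RPMI/5% FBS. Exposure: 48 h at 37 °C following 2 h pre-incubation. Read: CellTiter-Glo luminescence; fitted concentration-response, curve class assigned.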
Numbers stand for hits; . = inactive; ? = inconclusive; / = no result given; [ ] = dose if it differs, or a comment. Unless noted, calls come from the whole dose curve; as a rule, active = well fitted curve in the direction sought with a large enough effect; inconclusive = small, poorly fitted or top-dose-only effect, or another doubt; inactive = no such curve, though single readings can be large; an effect the other way counts as inactive or inconclusive.

SMILES	ALOX12 inh	IL1B secr inh	TDP1 cell CPT	HT1080-NT tox	DT40 TDP1 no CPT	HT1080 IDH1KD tx
Cc1ccc(CCNC(=O)c2cc(C)nc3c(C)cc(C)cc23)cc1	.	/	/	/	/	/
COc1cc(/C=C(\C#N)c2nc3ccccc3[nH]2)ccc1OCc1cccc(C(F)(F)F)c1	?	/	12µM	/	9.2µM	/
Cc1noc(C)c1[S+](=O)([O-])N1CCn2cc(C(=O)NCc3ccc(Cl)nc3)nc2C1	.[6.33 µM]	/	/	/	/	/
COCCN(CC(N)=O)S(=O)(=O)c1ccc(F)c(F)c1	.	/	/	/	/	/
COc1ccccc1NC(=O)Nc1nc(CC(=O)Nc2ccc(F)cc2)cs1	.	.	?	.	16.4µM	.
O=C(CC1CCN(S(=O)(=O)c2ccccc2F)C1)NCc1ccccc1 (stereo not drawn)	.	/	/	/	/	/
CN1CCN(C(=O)c2cc3c(c(-c4cccc(Br)c4)n2)[C@H](CCO)N(S(=O)C(C)(C)C)C3)CC1 (stereo partly drawn)	.	.	.	?	.	.
O=C(COC(=O)CCNS(=O)(=O)c1ccccc1)Nc1ccc(F)c(Cl)c1	.	/	/	/	/	/
CN(C)Cc1ccc(O)cc1	.	/	/	/	/	/
COc1ccc(C(=O)N2CCCCC2c2cc(C(=O)Nc3ccc(OC)cc3C)no2)cc1 (stereo not drawn)	.	.	?	.	?	.
COCCNC(=O)C1CCN(Cc2cccc(OCc3ccccc3)c2)CC1	?	.	.	.	.	.
Cc1ccc(S(=O)(=O)N2CCN(C(=O)c3ccccc3Cc3ccccc3)CC2)c(C)c1	.	-72	?	.	?	?
CN(C)c1cccc(C(=O)Nc2ccc(Nc3ccccc3)cc2)c1	.	/	/	/	/	/
Cc1cccc(CNC(=O)CCCn2nc(C)c3c(C)n(-c4ccccc4)nc3c2=O)c1	.	.	.	.	?	.
CC(C)NC(=O)c1ccc(F)cc1I	.	/	/	/	/	/
CC1(c2ccc(C#N)cc2)NC(=O)N(Cc2coc(-c3cccs3)n2)C1=O (stereo not drawn)	.	/	/	/	/	/
CCOC(=O)c1ccc(-c2ccc(C3NC(=O)NC(O)(C(F)(F)F)C3C(=O)c3ccccc3)o2)cc1 (stereo not drawn)	.	/	/	/	/	/
COc1cccc(NC(=O)c2sc3nc(C)c(C(=O)Nc4ccc(Cl)cc4)c(-c4ccc(Br)cc4)c3c2N)c1	.	/	?	/	7.3µM	/
C=CCOc1cccc(N)c1	.	/	/	/	/	/
Cc1nc(Nc2nc(CCC(C)C)cc(=O)[nH]2)nc2ccccc12	.	/	/	/	/	/
CCOc1ccc(S(=O)(=O)N(CC(=O)NCCSc2ccc(C)cc2)c2ccccc2)cc1	.	/	.	/	.	/
COc1ccccc1N(CC(=O)NCCc1ccc(F)cc1)S(=O)(=O)c1ccccc1	.	/	/	/	/	/
CS(=O)(=O)c1ccc2nc(NC(=O)CC3CCCC3)sc2c1	.	.	?	.	13µM	?
CCN(CC)C(=O)COc1ccc(-c2nnc(Nc3ccc(OC)c(C(=O)NC)c3)c3ccccc23)cc1	?	-79	?	.	21µM	.
Cc1cc(C)cc(NS(=O)(=O)CCCS(=O)(=O)Nc2cc(C)cc(C)c2)c1	.	-81	?	?	?	21µM
SMILES	ALOX12 inh	IL1B secr inh	TDP1 cell CPT	HT1080-NT tox	DT40 TDP1 no CPT	HT1080 IDH1KD tx
Cc1ccc(-c2cc(C(=O)Nc3ccccn3)c3ccccc3n2)o1	6.3µM	.	?	.	23µM	.
CCCNC(=O)NC[C@H]1O[C@@H]2C[C@@H](CC(=O)NCc3cnn(C)c3)O[C@@H]2[C@@H]1O	.	/	/	/	/	/
Cc1ccc(Cl)c(OCc2n[nH]c(=S)n2C)c1	32µM	/	/	/	/	/
O=C(c1ccc[nH]c1=O)N1CCC2(CC1)NC(=O)N(Cc1ccc(Cl)cc1)C2=O	.	/	/	/	/	/
CCN(c1ccccc1)S(=O)(=O)c1cccc(C(=O)NCC(c2cccs2)N(C)C)c1 (stereo not drawn)	.	.	?	.	21µM	.
CCOC(=O)c1cccc(NC(=O)CCc2nc(-c3ccccc3F)no2)c1	.	.	23µM	.	?	.
CC(C)(C)NC(=O)C(c1ccc(-c2ccccc2)cc1)N(C[C@H]1CC[C@@H]([C@@H]2CC[C@H](CO)O2)O1)C(=O)c1cccc(Cl)c1 (stereo partly drawn)	.	-65	?	.	?	.
CCC(C)NC(=O)NCC12CC3CC(CC(C3)C1)C2 (stereo not drawn)	.	/	/	/	/	/
CCc1nnc(NC(=O)c2ccc(S(=O)(=O)N3CCCC(C)C3)cc2)o1 (stereo not drawn)	.	.	?	?	?	?
CC(NC(=O)Cn1nc(-c2ccc(F)cc2)oc1=O)c1ccccc1 (stereo not drawn)	.	/	/	/	/	/
COc1cc(C(=S)N2CCN(C(c3ccccc3)c3ccccc3)CC2)cc(OC)c1O	?	-50	15µM	.	8.2µM	.
COc1cccc(NC(=O)NCc2ccc3c(c2)CCN3C(=O)c2ccccc2)c1	.	/	?	/	?	/
O=C(NC1(C(F)(F)F)C(=O)Nc2c1c(=O)[nH]c(=O)n2-c1ccccc1)c1cccs1 (stereo not drawn)	.	/	/	/	/	/
COc1cc(OC)c(C(=O)Nc2ccncc2)cc1OC	.	-60	.	.	.	.
O=C(NC[C@H]1COCc2nc3cc(F)ccc3n21)c1ccc(Cl)cc1	.	/	/	/	/	/
Cc1nn2c(c1-c1ccc(Cl)cc1)N=C(c1ccco1)CC2c1ccccc1 (stereo not drawn)	?	?	15µM	?	?	?
NS(=O)(=O)c1ccc(NCC2COc3ccccc3O2)c([N+](=O)[O-])c1 (stereo not drawn)	?	.	?	.	?	.
COCCCNc1oc(-c2ccccc2C)nc1C#N	.	/	/	/	/	/
CCOc1ccc(CNC(=O)c2ccc(Sc3ccc(Cl)cc3)c(NC(C)=O)c2)cc1	?	?	23.1µM	.	18.4µM	?
O=C(C[C@H]1C[C@@H]2c3cc(NC(=O)c4ccc5c(c4)OCO5)ccc3O[C@@H]2[C@H](CO)O1)NCc1cc(F)ccc1F	.	.	?	.	26µM	.
COc1cc(/C=C/c2onc(C)c2[N+](=O)[O-])cc(OC)c1OC	.	.	.	.	.	.
CC[C@]12c3[nH]c4cc(-c5ccco5)ccc4c3CCN1C(=O)[C@@H](CC(=O)NCC13CC4CC(CC(C4)C1)C3)C[C@@H]2C(=O)N1CCN(C(=O)C2CC2)CC1	.	?	?	.	23µM	?
COc1cc2c(cc1NC(=O)CN(C)Cc1ccc(OC)c(OC)c1)oc1ccccc12	.	.	16µM	?	16µM	?
Cc1cccc(C)c1-n1nnnc1-c1nc2cc3ccccc3cc2[nH]c1=O	?	.	0.52µM	0.65µM	0.73µM	0.37µM
CC1(C(=O)NCCC(F)(F)F)Cc2c(-c3cccc(C(F)(F)F)c3)ccnc2O1 (stereo not drawn)	.	.	4.61µM	20.6µM	3.26µM	5.8µM
COc1ccc(-c2cc(NC=O)c3ncc(-c4cccc(C(F)(F)F)c4)n3c2)cc1OC	?	-63.0	23.1µM	?	20.6µM	20.6µM
COc1cc2nc(N(C)C)nc(NC3CCN(C)CC3)c2cc1OC	/	/	4.5µM	?	4µM	?
Cc1cc(CSc2nnc(-c3cccnc3)n2C)no1	.	/	/	/	/	/

Compound activity deposited in PubChem BioAssay by National Center for Advancing Translational Sciences (NCATS).
